# Test results taken from the supplement of paper PMC10646978.
# ± gives the standard deviation.
# Tests used:
# Conditions in all cases: modulator concentration 10 µM
# [1] = system: RAW-Dual (murine macrophage reporter line); assay: NF-kB reporter (SEAP) activity fold change vs agonist alone; higher = enhanced NF-kB activity
# Method in brief: (§1)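 Overnight stimulation with a PRR agonist followed pre-incubation for 1 hour at 37 °C with compound at 10 μM final. This was done in RAW-Dual murine macrophage reporter cells seeded at 50 000 per well in 384-well plates. NF-κB (SEAP, QUANTI-Blue absorbance at 620 nm) and IRF (Lucia luciferase, QUANTI-Luc luminescence) were read from the supernatant. Each reporter's fold change relative to the mean agonist-only control on the same plate was averaged over replicate plates.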
# [2] = system: RAW-Dual (murine macrophage reporter line); assay: IRF reporter (Lucia luciferase) activity fold change vs agonist alone; higher = enhanced IRF activity
# Method in brief: as §1
# [3] = system: RAW-Dual (murine macrophage reporter line); assay: viability score (confluency relative to resting cells, overnight) (fraction); higher = more viable, active = viable (0.7 or more)
# Method in brief: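 In 384-well plates, RAW-Dual macrophages received compound at a final 10 μM overnight. Two confluency masks were then made with IncuCyte software from IncuCyte images of all imaged wells. The viability score is defined as confluency relative to resting cells. Passing the cutoff required both masks to lie above 70% of resting cells.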
# [4] = agonist: CpG ODN 1826 0.5 ug/mL
Compound,"NF-kB reporter [1, 4]",NF-kB reporter ([1]; agonist: LPS 0.1 ug/mL),NF-kB reporter ([1]; agonist: MPLA […]),IRF reporter ([2]; agonist: 3'3'-cGAMP 10 ug/mL),IRF reporter ([2]; agonist: LPS 0.1 ug/mL),IRF reporter ([2]; agonist: MPLA […]),viability score [3]
CCOC(=O)C1=C(COCCN)NC(C)=C(C(=O)OC)C1c1ccccc1Cl (stereo not drawn),0.533 ± 0.055,0.899 ± 0.052,1.55 ± 0.14,1.58 ± 0.1,1.34 ± 0.12,1.13 ± 0.095,0.589 (inactive)
Cc1c(C#N)sc2nc(-c3ccccc3)nc(N=CN(C)C)c12,1.01 ± 0.086,1.05 ± 0.095,0.952 ± 0.027,0.94 ± 0.056,0.971 ± 0.078,1.03 ± 0.18,1 (active)
Oc1c(Br)cc(C=NNc2nc3ccccc3s2)c(O)c1Br,0.957 ± 0.082,0.958 ± 0.098,1.08 ± 0.1,0.642 ± 0.069,1.35 ± 0.23,1.63 ± 0.44,1.03 (active)
CC(=O)Nc1ccc(NC(=S)NC(=O)C=Cc2ccc(Cl)cc2Cl)cc1,0.64 ± 0.05,0.741 ± 0.059,0.933 ± 0.095,0.428 ± 0.031,1.33 ± 0.12,1.3 ± 0.22,1 (active)
Cc1cc(C(=O)O)n[nH]1,1.01 ± 0.077,0.891 ± 0.15,1.03 ± 0.12,1.06 ± 0.038,1.24 ± 0.14,1.34 ± 0.2,1.02 (active)
CCOc1ccc(NC(=O)N2C3C=CCC2CC3)cc1 (stereo not drawn),1.09 ± 0.42,0.941 ± 0.055,1.04 ± 0.075,0.943 ± 0.054,0.921 ± 0.13,1.1 ± 0.1,0.814 (active)
CN(C)CCC=C1c2ccccc2Sc2ccc(Cl)cc21.Cl,0.333 ± 0.095,0.862 ± 0.052,1.12 ± 0.13,0.412 ± 0.046,1.39 ± 0.18,1.69 ± 0.16,0.547 (inactive)
Cc1ccccc1Oc1ccc(S(=O)(=O)N2CCCC2)cc1,0.68 ± 0.03,1.02 ± 0.14,0.922 ± 0.061,0.385 ± 0.018,1.03 ± 0.14,1.22 ± 0.26,0.953 (active)
O=C1NC(=O)c2c1cc1ccccc1c2-c1ccccc1,0.996 ± 0.18,0.979 ± 0.077,0.952 ± 0.15,0.887 ± 0.031,1.2 ± 0.2,1.35 ± 0.3,0.998 (active)
Cc1c(C(=O)OC(C)C)sc(NC(=O)C(F)(F)F)c1C(=O)OC(C)C,1.4 ± 0.08,1.01 ± 0.076,1.05 ± 0.032,0.781 ± 0.028,0.937 ± 0.067,1.19 ± 0.22,0.993 (active)
OCCN(CCO)c1nc(N2CCCCC2)c2nc(N(CCO)CCO)nc(N3CCCCC3)c2n1,1.58 ± 0.22,1.39 ± 0.35,1.06 ± 0.07,0.502 ± 0.022,1.18 ± 0.18,1.28 ± 0.17,0.984 (active)
O=S(=O)(Nc1cccc2cccnc12)c1ccccc1,0.961 ± 0.13,0.597 ± 0.097,0.659 ± 0.053,1.04 ± 0.081,5.63 ± 1,1.32 ± 0.29,0.745 (active)
COc1ccc(C=CC(=O)O)cc1OC,1.03 ± 0.077,1.1 ± 0.059,1 ± 0.022,1.03 ± 0.06,0.954 ± 0.078,0.973 ± 0.095,0.996 (active)
CCCCCN(CCCCC)C(=O)C(CCC(=O)[O-])NC(=O)c1ccc(Cl)c(Cl)c1 (stereo not drawn) [Prestw-915],1.02 ± 0.064,0.954 ± 0.096,0.901 ± 0.064,1.1 ± 0.073,1.55 ± 0.17,1.29 ± 0.14,0.832 (active)
CC1c2cccc(O)c2C(=O)C2=C(O)C3(O)C(=O)C(C(N)=O)=C(O)C(N(C)C)C3C(O)C21.Cl (stereo not drawn),1.34 ± 0.32,1.15 ± 0.058,1.04 ± 0.074,0.795 ± 0.041,1.14 ± 0.15,1.02 ± 0.12,0.992 (active)
COc1ccc(-c2[nH]c3ccccc3c2SCCNC(=O)c2ccccc2)cc1,1.12 ± 0.086,1.19 ± 0.072,1.29 ± 0.11,0.832 ± 0.035,1.42 ± 0.14,1.17 ± 0.12,0.966 (active)
c1ccc(CSc2nnc(-c3ccncc3)o2)cc1,1.08 ± 0.075,1.18 ± 0.073,1.44 ± 0.13,0.379 ± 0.017,0.65 ± 0.056,0.501 ± 0.068,0.988 (active)
COc1c(C)c2c(c(O)c1C/C=C(\C)CCC(=O)OCCN1CCOCC1)C(=O)OC2,0.66 ± 0.12,0.222 ± 0.02,0.517 ± 0.047,0.608 ± 0.049,1.28 ± 0.13,1.24 ± 0.13,0.813 (active)
CCOC(=O)C1=C[C@]2(CC)CCCN3CCc4c(n1c1ccccc41)[C@@H]32,0.825 ± 0.057,0.946 ± 0.077,0.994 ± 0.07,0.998 ± 0.045,1.21 ± 0.15,1.4 ± 0.46,0.949 (active)
O=C(NCCC(CCO)c1ccccc1)Nc1c(F)cccc1F (stereo not drawn),0.929 ± 0.078,1.02 ± 0.11,0.898 ± 0.041,0.972 ± 0.059,1.05 ± 0.084,0.978 ± 0.075,0.98 (active)
O=C(Cc1ccccc1)NC(NC(=S)Nc1ccc(O)cc1)C(Cl)(Cl)Cl (stereo not drawn),0.88 ± 0.075,0.818 ± 0.098,1.06 ± 0.1,0.935 ± 0.032,1.29 ± 0.24,1.57 ± 0.33,1.02 (active)
COc1ccc(N(CC(=O)N(C)Cc2ccccc2)S(C)(=O)=O)cc1OC,1.08 ± 0.086,1.02 ± 0.083,1.05 ± 0.08,1.03 ± 0.026,1.45 ± 0.21,1.1 ± 0.18,1.01 (active)
Cc1n[nH]c(C)c1S(=O)(=O)N1CCCN(C(=O)Cc2ccccc2Cl)CC1,1.03 ± 0.051,1.14 ± 0.11,1 ± 0.18,1.05 ± 0.053,1.21 ± 0.074,1.26 ± 0.11,0.979 (active)
COc1ccc(OC)c2sc(NC(=O)C(C)C)nc12,0.97 ± 0.075,1.02 ± 0.059,1 ± 0.031,0.837 ± 0.06,0.885 ± 0.11,0.828 ± 0.14,0.993 (active)
